The nature of this experiment: modulators of mitochondrial supercomplex assembly, cell-based, luminescence, Hoechst nuclei count (AID 1645838).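 For all read-outs here: control cybrid cells.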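 For z-score: higher means more mitochondrial supercomplex formation.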 Particulars: Cells, luminescence/Hoechst cell count ratio, supercomplex reporter; for z-score: stronger effect = higher value; for cell count: measured here: cell number, Hoechst nuclei count.
The mark [1] stands for this setting: library stock concentration (final well concentration not given) 46 uM.
[2] abbreviates: library stock concentration (final well concentration not given) 278 uM.
Where [3] appears, read: library stock concentration (final well concentration not given) 1.67 mM.
The mark [4] stands for this setting: library stock concentration (final well concentration not given) 10 mM.
Setting [5] is: library stock concentration (final well concentration not given) 80 uM.
[6] abbreviates: library stock concentration (final well concentration not given) 400 uM.
Where [7] appears, read: library stock concentration (final well concentration not given) 2 mM.

The whole screen tested about 2,000 compounds, of which about 100 (5%) were called active. Cut-off read from the data, not from the text of the source: active = z-score above about 2; inactive = the rest. The sample as a whole holds a higher share of actives than the screen did.

Take `C[C@H](CCCO)[C@H]1CC[C@H]2[C@@H]3[C@H](O)C[C@H]4C[C@H](O)CC[C@]4(C)[C@H]3C[C@H](O)[C@]12C`: the z-score was -0.0135 (inactive) and the cell count was 5570.

For `O=C(Nc1cccc(Br)c1)c1cccc(S(=O)(=O)N2CCCCCC2)c1`, the z-score is -0.0641 (inactive) under setting [1], 0.273 (inactive) under setting [2], 0.0446 (inactive) under setting [3] and -0.0353 (inactive) under setting [4]. For the same molecule, the cell count by setting is: under setting [1], 6460; under setting [2], 6210; under setting [3], 6270; under setting [4], 5890.

With `CC(=NNC(=O)c1cccc(S(=O)(=O)N2CCOCC2)c1)c1cc(Cl)ccc1O`, the outcome (library stock 278 µM) is “inactive; censored for cell count”. Also, the z-score by setting is: under setting [1], -0.349 (inactive); under setting [3], 3.11 (active); under setting [4], 3.02 (active). Also, the cell count was 7290 under setting [1], 2520 under setting [3] and 1770 under setting [4].

Take `O=C(O)c1cccc(S(=O)(=O)N2CCc3ccccc3C2)c1`: the z-score was -0.371 (inactive) under setting [5], 0.24 (inactive) under setting [6], -0.13 (inactive) under setting [7] and 0.0481 (inactive) under setting [4]. Further, the cell count amounted to 5540 under setting [5], 4830 under setting [6], 5230 under setting [7] and 4980 under setting [4].

On to `O=C(O)CCCCCC[C@@H]1[C@@H](CC[C@@H](O)CCc2cccc(C(F)(F)F)c2)[C@H](O)C[C@@H]1O`, for which the z-score was -0.0245 (inactive) and the cell count came to 4710.

On to `COc1ccc(-c2nc3cc(F)ccc3s2)cc1OC`, for which the z-score was -0.706 (inactive) and the cell count was found to be 5090.

Take `COc1ccc(/C=C/C(=O)Nc2c(O)cccc2C(=O)O)cc1OC`: the z-score is -0.476 (inactive) and the cell count came out at 5390.

Turning to `O=C(O)/C=C/c1ccc(O)c(O)c1`, the z-score was -0.483 (inactive) and the cell count stood at 5860.

`O=C(/C=C/c1cccc(C(=O)NO)c1)NO`: the z-score is 3.39 (active) and the cell count was 4470.

Consider `CCCCCCCCCC(=O)N[C@@H](CN1CCOCC1)[C@@H](O)c1ccccc1`, for which the z-score is 0.0636 (inactive) and the cell count is 5620.

Consider `COC1C[C@@H]2CCC(C)[C@@](O)(O2)C(=O)C(=O)N2CCCC[C@@H]2C(=O)O[C@@H](C(C)CC2CCC(n3cnnn3)C(OC)C2)CC(=O)C(C)C=C(C)C(O)C(OC)C(=O)C(C)CC(C)C=CC=CC=C1C` (stereo not given in full), for which the z-score by setting is: under setting [5], 0.366 (inactive); under setting [6], 0.334 (inactive); under setting [7], 0.739 (inactive); under setting [4], 1.14 (inactive). For the same molecule, the cell count runs as follows: under setting [5], 4410; under setting [6], 4360; under setting [7], 4240; under setting [4], 3590.

As to `COC1CC2CCC(C)C(O)(O2)C(=O)C(=O)N2CCCCC2C(=O)OC(C(C)CC2CCC(O)C(OC)C2)CC(=O)C(C)C=C(C)C(O)C(OC)C(=O)C(C)CC(C)C=CC=CC=C1C` (stereo not given), the z-score was 0.756 (inactive) under setting [5], 0.731 (inactive) under setting [6], 1.2 (inactive) under setting [7] and 1.21 (inactive) under setting [4]. Further, the cell count under setting [5] came out at 2980, the cell count under setting [6] was 3130, the cell count under setting [7] turned out to be 2660 and the cell count under setting [4] worked out at 2720.

Turning to `CO[C@H]1C[C@@H]2CC[C@@H](C)[C@@](O)(O2)C(=O)C(=O)N2CCCC[C@H]2C(=O)O[C@H]([C@@H](C)C[C@@H]2CC[C@@H](O)[C@H](OC)C2)CC(=O)[C@H](C)/C=C(\C)[C@@H](O)[C@@H](OC)C(=O)[C@H](C)C[C@H](C)/C=C/C=C/C=C/1C`, the z-score was 2.24 (active) and the cell count is 4010.

`Cc1ccc(C(=O)Nc2ccc(Oc3cc4cnn(C)c4cc3-c3cn[nH]c3)c(F)c2)c(=O)n1-c1ccc(F)cc1`: the z-score under setting [1] is -0.888 (inactive), the z-score under setting [2] is -0.95 (inactive), the z-score under setting [3] is -1.73 (inactive) and the z-score under setting [4] was -2.48 (inactive). Besides, the cell count runs as follows: under setting [1], 7640; under setting [2], 6950; under setting [3], 7070; under setting [4], 6390.

Turning to `CC/C=C\C/C=C\C/C=C\C/C=C\C/C=C\CCCC(=O)O[C@H](COCCCCCCCCCCCCCCCC)COP(=O)([O-])OCC[N+](C)(C)C`, the z-score is -1.23 (inactive) and the cell count turned out to be 5300.

As for `CCCCC[C@H](O)/C=C/[C@@H]1[C@@H](C/C=C\CCCC(=O)NC(CO)CO)[C@@H](O)C[C@H]1O`, the z-score was -0.166 (inactive) and the cell count worked out at 5460.

As to `COc1cc(C(=O)NS(=O)(=O)c2ccccc2C)ccc1Cc1cn(C)c2ccc(NC(=O)OC3CCCC3)cc12`, the z-score was -0.169 (inactive) and the cell count stood at 4650. In addition, under setting [5], the z-score is -0.186 (inactive) and the cell count was 5870. Further, under setting [6], the z-score was 0.251 (inactive) and the cell count came out at 5520. Also, under setting [7], the z-score is -0.394 (inactive) and the cell count was 5910. Besides, under setting [4], the z-score is 0.0319 (inactive) and the cell count worked out at 4990.

As for `CN1CCc2c(c3ccccc3n2Cc2ccc(C(=O)NO)cc2)C1`, the z-score under setting [1] is -0.165 (inactive), the z-score under setting [2] is -0.118 (inactive), the z-score under setting [3] was -0.0772 (inactive) and the z-score under setting [4] was 0.0302 (inactive). The cell count worked out at 5170 under setting [1], 5040 under setting [2], 4790 under setting [3] and 4770 under setting [4].

Turning to `Cn1cc(CNCC2CCN(c3ncc(C(=O)NO)cn3)CC2)c2ccccc21`, the outcome (library stock 400 µM) is “inactive; censored for cell count”, the outcome (library stock 2 mM) was “inactive; censored for cell count” and the outcome (library stock 10 mM) was “inactive; censored for cell count”. For the same molecule, under setting [5], the z-score was 10.5 (active). The cell count under setting [5] was 1710.

`Nc1nc(OC(c2ccc(-c3cccc(F)c3)cc2)C(F)(F)F)cc(-c2ccc(CC(N)C(=O)O)cc2)n1` (stereo not given): the z-score by setting is: under setting [5], -0.00893 (inactive); under setting [6], -0.406 (inactive); under setting [7], -0.0477 (inactive); under setting [4], -0.333 (inactive). Besides, the cell count runs as follows: under setting [5], 4780; under setting [6], 5340; under setting [7], 4660; under setting [4], 4880.

In the case of `CCCCCC(=O)CC[C@H]1C(=O)C[C@H](O)[C@@H]1C/C=C\CCCC(=O)O`, the z-score was 0.618 (inactive) and the cell count came out at 5420.

Turning to `CN1CCN(c2ccc(Nc3c4ccccc4nc4ccccc34)cc2)CC1`, the outcome (library stock 2 mM) was “inactive; censored for cell count” and the outcome (library stock 10 mM) is “inactive; censored for cell count”. Further, the z-score was 0.226 (inactive) under setting [1]; -0.0401 (inactive) under setting [5]; 0.109 (inactive) under setting [2]; 1.07 (inactive) under setting [6]; 0.208 (inactive) under setting [3]. Besides, the cell count came out at 6220 under setting [1]; 5080 under setting [5]; 5990 under setting [2]; 4020 under setting [6]; 6120 under setting [3].

Take `CS(=O)(=O)Nc1ccc([N+](=O)[O-])cc1Oc1ccccc1`: the z-score was 1.64 (inactive) and the cell count was determined as 4310.

Consider `COc1cc(NS(C)(=O)=O)ccc1Nc1c2ccccc2nc2ccccc12`, for which the outcome (library stock 2 mM) was “inactive; censored for cell count” and the outcome (library stock 10 mM) is “inactive; censored for cell count”. Besides, the z-score is 0.627 (inactive) under setting [5] and 2.51 (active) under setting [6]. Besides, the cell count under setting [5] is 4290 and the cell count under setting [6] amounted to 2280.

Values taken from PubChem BioAssay AID1645838 (ICCB-Longwood Screening Facility, Harvard Medical School, 2021).
